The text below walks through data of PubChem BioAssay (NCATS).

Assay [1] is described as follows: qHTS of pediatric cancer cell lines to identify multiple opportunities for drug repurposing: Confirmatory screen for A673 cells (AID 1347110).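 Note: cells exposed to compound for 48 h before the viability read; nearly all actives have a fitted effect of over 65% in size.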 Conditions: A673 Ewing sarcoma cell viability. In a few lines:
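qHTS titration format: primary MIPE 0.78 nM-46 µM (11 pts), NPC 0.59 nM-46 µM; confirmation 11 pts. 48 h, CTG luminescence.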
In general terms: qHTS replaces the single test concentration by a dilution series.

Assay [2] is described as follows: qHTS of pediatric cancer cell lines to identify multiple opportunities for drug repurposing: Confirmatory screen for SK-N-MC cells (AID 1347111).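 Note: cells exposed to compound for 48 h before the readout; nearly all actives have a fitted effect of over 70% in size.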 Conditions: SK-N-MC cell viability. In short, it runs like this: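 Seed 500-1,000 cells/well; rest 5 h at 37 degrees C. Pin-transfer compounds, 11-point titration. Incubate 48 h. Add CellTiter-Glo, 15 min RT, read luminescence.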

A short description of assay [3]: qHTS of pediatric cancer cell lines to identify multiple opportunities for drug repurposing: Confirmatory screen for BT-12 cells (AID 1347112). Note: nearly all actives have a fitted effect of over 55% in size. The conditions noted are these: BT-12 rhabdoid tumor cells, viability; series mostly up to 95.5 µM. In short, it runs like this: (§1)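 Cells (500-1,000/well) rested 5 h, then received compounds for 48 h; metabolically active cells were measured by CellTiter-Glo luminescence. Final concentrations spanned up to 46 µM (MIPE, 11-point) or 0.59 nM-46 µM (NPC, 8-point) in primary screens, 11-point in follow-ups.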

Assay [4] in a line: qHTS of pediatric cancer cell lines to identify multiple opportunities for drug repurposing: Confirmatory screen for LAN-5 cells (AID 1347113). Note: nearly all actives have a fitted effect of over 65% in size. Conditions: LAN-5 neuroblastoma cell viability; series mostly up to 95.5 µM. In a few lines: as §1
The nature of assay [5]: qHTS of pediatric cancer cell lines to identify multiple opportunities for drug repurposing: Confirmatory screen for DAOY cells (AID 1347114). Note: nearly all actives have a fitted effect of over 65% in size. Conditions: DAOY medulloblastoma cells viability, cytotoxicity qHTS; series mostly up to 97.2 µM. In short, it runs like this:
(§2)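 Viability measured as metabolically active cells via CellTiter-Glo luminescence following 48 hours of compound exposure, 11-point dilutions in confirmatory testing. 500-1,000 cells/well plated 5 hours before dosing; controls were DMSO and 2.3 µM bortezomib.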

The nature of assay [6]: qHTS of pediatric cancer cell lines to identify multiple opportunities for drug repurposing: Confirmatory screen for NB-EBc1 cells (AID 1347115).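 Note: cells exposed to compound for 48 h before the viability read; nearly all actives have a fitted effect of over 45% in size.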 Conditions: NB-EBc1 neuroblastoma cells, viability (cytotoxicity); series mostly up to 95.5 µM. In a few lines: as §1
Assay [7] can be described thus: qHTS of pediatric cancer cell lines to identify multiple opportunities for drug repurposing: Confirmatory screen for SJ-GBM2 cells (AID 1347116). Note: nearly all actives have a fitted effect of over 60% in size. The conditions noted are these: SJ-GBM2 glioblastoma cells, viability; series mostly up to 97.2 µM. In short, it runs like this:
as §2

Assay [8] is described as follows: qHTS of pediatric cancer cell lines to identify multiple opportunities for drug repurposing: Confirmatory screen for BT-37 cells (AID 1347117). Note: nearly all actives have a fitted effect of over 55% in size. The conditions noted are these: BT-37 pediatric cancer cells, viability. In short, it runs like this: as §1
Assay [9] is described as follows: qHTS of pediatric cancer cell lines to identify multiple opportunities for drug repurposing: Confirmatory screen for TC32 cells (AID 1347118).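 Note: cells exposed to compound for 48 h before the read; nearly all actives have a fitted effect of over 65% in size.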 The conditions noted are these: TC32 Ewing sarcoma cells viability qHTS. In a few lines: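 Luminescent CellTiter-Glo read-out of metabolically active TC32 cells after 48 h compound exposure. Primary: MIPE 11-point, 0.78 nM–46 µM; NPC 8-point, 0.59 nM–46 µM. Confirmatory: 11-point dilutions.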

The nature of assay [10]: qHTS of pediatric cancer cell lines to identify multiple opportunities for drug repurposing: Confirmatory screen for MG 63 (6-TG R) cells (AID 1347119). Note: nearly all actives have a fitted effect of over 55% in size. Conditions: MG-63 (6-TG resistant) osteosarcoma viability; series mostly up to 95.5 µM. From the text: Drug repurposing or repositioning has been offered as a strategy for drug development in oncology programs. This approach has special potential for childhood cancers and other rare or orphan diseases, where the expected return on new drug development has been a disincentive to pharmaceuticals.
In this project we exploit the poly-pharmacology of drugs to discover new indications via phenotypic screening of a panel of 19 well-characterized cell lines derived from solid tumors seen in children and adolescents. The goal is to identify approved drugs with previously unrecognized anticancer properties that has the potential to reveal new mechanisms and biological processes involved in carcinogenesis or drug resistance. We employed a titration-based paradigm (quantitative high-throughput screening or qHTS), where all compounds were tested at multiple concentrations for their effect on cell viability. Concentration-response curves (CRCs) were derived directly from the primary screen, and both potency and efficacy values were used to identify compounds with robust bioactivity profiles. We screened the NIH Chemical Genomics Center (NCGC) Pharmaceutical Collection (NPC) and Mechanism Interrogation Plate (MIPE) small molecule collections of approved and investigational compounds against these cell lines; and measured metabolically active cells after 48 hours of compound treatment as a proxy for cell viability.
Assay Submitter: Nathalia J. Martinez, National Center for Advancing Translational Sciences, National Institutes of Health, Rockville, MD, USA; email: natalia.martinez@nih.gov
[1] Shen, M et al. Quantitative high-throughput phenotypic screening of pediatric cancer cell lines identifies multiple opportunities for drug repurposing. Oncotarget 2017 Dec 19;9(4):4758-4772. PMID 29435139.
The cells were obtained from University of North Carolina (UNC), Pediatric Preclinical Testing Program (PPT), and Coriell Institute (CI).
qHTS cell viability assay:
Cells were assayed in growth media at a density of 500-1,000 cells/well. Five microliters of cells were dispensed into 1,536-well, white, solid-bottom, TC-treated plates (Greiner Bio One) using a multidrop dispenser and incubated at 37 degrees C, 5% CO2, under a humidified atmosphere for 5 hours. Twenty-three nanoliters of compounds and controls (neutral control DMSO or positive control bortezomib at final concentration of 2.3 µM) were subsequently transferred by Kalypsys pintool. For primary screens, the MIPE collection was tested at 11-point dilutions (final concentrations range from 0.78 nM to 46 µM) and the NPC collection at 8-point dilutions (final concentrations range from 0.59 nM to 46 µM). Compounds tested in follow-up screens were assayed at 11-point dilutions. Cells were incubated for 48 hours, followed by addition of 3 µL of CellTiter-Glo (Promega). After a 15 min incubation at room temperature, samples were analyzed for luminescence intensity using a ViewLux High-throughput CCD imager equipped with clear filters.

Inconclusive results are not listed. The source made the active and inactive calls. Calls come from the whole dose curve; as a rule, active = well fitted curve in the direction sought with a large enough effect; inconclusive = small, poorly fitted or top-dose-only effect, or another doubt; inactive = no such curve, though single readings can be large; an effect the other way counts as inactive or inconclusive.
Potency is the fitted concentration of half-maximal effect.

As for `CN(C)c1ccc(C(=C2C=CC(=[N+](C)C)C=C2)c2ccccc2)cc1`, the Potency was 293 nM (active) in assay [1]; 369 nM (active) in assay [2]; 1850 nM (active) in assay [3]; 737 nM (active) in assay [4]; 657 nM (active) in assay [5]; 827 nM (active) in [6]. Also, the Potency is 1310 nM (active) in [7], 657 nM (active) in assay [8], 261 nM (active) in [9] and 208 nM (active) in assay [10].

As to `CCCSc1ccc2nc(NC(=O)OC)[nH]c2c1`, the Potency is 2000 nM (active) in assay [1]; 1580 nM (active) in assay [2]; 25100 nM (active) in assay [3]; 8910 nM (active) in [4]; 1260 nM (active) in assay [5]; 3980 nM (active) in [8]. Also, the Potency is 355 nM (active) in assay [9] and 1260 nM (active) in assay [10].

As for `CCOC(=O)c1ccccc1O`, the Potency in [1] was 3290 nM (active); in [2] it was 1650 nM (active); in assay [9], 1470 nM (active). Further, the Potency entry in assay [5] and in assay [6] was “inactive” in each case.

With `[O-][n+]1ccccc1SSc1cccc[n+]1[O-]`, the Potency is 1620 nM (active) in [1]; 456 nM (active) in assay [2]; 3230 nM (active) in assay [3]; 288 nM (active) in [4]; 2570 nM (active) in [6]; 811 nM (active) in assay [8]. In addition, the Potency in [9] is 1290 nM (active). Besides, in assay [10], the Potency result was “inactive”.

In the case of `COC(=O)Nc1nc2ccc(C(=O)C3CC3)cc2[nH]1`, the Potency in assay [1] was 1310 nM (active); in [2] it was 1040 nM (active); in [3] it was 16500 nM (active); in [8], 2330 nM (active); in [9], 1170 nM (active); in [10] it was 1470 nM (active).

On to `COc1cccc2c1C(=O)c1c(O)c3c(c(O)c1C2=O)C[C@@](O)(C(=O)CO)C[C@@H]3O[C@H]1C[C@H](N)[C@H](O[C@@H]2CCCCO2)[C@H](C)O1`, for which the Potency in [1] is 3290 nM (active); in assay [2], 1650 nM (active); in assay [3], 13100 nM (active); in assay [5], 11700 nM (active); in assay [6] it was 3290 nM (active); in [7], 14700 nM (active). The results for the Potency in assay [8] and in assay [9] were 1170 nM (active) and 465 nM (active), respectively.

With `Nc1ccc([N+](=O)[O-])cc1O`, the Potency in assay [1] was 2140 nM (active); in assay [9] it was 7590 nM (active). In addition, the Potency result in assay [3], in assay [4], in [5], in [6], in [7] and in [10] was “inactive” each time.

As for `COC(=O)c1nc(Cl)c(Cl)nc1N`, the Potency was 293 nM (active) in assay [1]; 1170 nM (active) in [2]; 2080 nM (active) in assay [3]; 3290 nM (active) in assay [4]; 1650 nM (active) in [5]; 16500 nM (active) in assay [6]. Further, the Potency is 2080 nM (active) in [7], 1470 nM (active) in assay [8], 2330 nM (active) in assay [9] and 2930 nM (active) in assay [10].

Regarding `N=C1N=C(N)c2cc3ccccc3cc21`, the Potency was 38000 nM (active) in assay [1]; 17000 nM (active) in assay [2]; 38000 nM (active) in assay [4]; 42700 nM (active) in assay [5]; 38000 nM (active) in [8]; 17000 nM (active) in [9]. Moreover, the Potency in assay [10] was 19100 nM (active).

Consider `Oc1c(Br)cc(Br)c2cccnc12`, for which the Potency was 11700 nM (active) in assay [1]; 1170 nM (active) in [2]; 18500 nM (active) in assay [4]; 26100 nM (active) in assay [6]; 18500 nM (active) in assay [8]; 1650 nM (active) in assay [9]. The Potency in [10] was 16500 nM (active). In addition, the Potency result in [7] is “inactive”.
